In PubChem BioAssay (NCI):
About 83,000 compounds went through this panel and 20% of them were active in at least one assay; those are over-represented in the sample as a whole.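 The endpoint reported here, percent growth, reads 100 for growth as untreated, 0 for no net growth and -100 for all cells dead.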 Active and inactive are the calls of the source. Rule for the calls: active = growth percent below 10; inactive = the rest.

Columns and labels:
Assay in all cases: NCI-60 one-dose screen, 48 h (100 = growth as untreated, 0 = no growth, -100 = all killed)
Settings in all cases: 10 µM
[1] = tested on: NCI-H23 lung
[2] = tested on: NCI-H226 lung
[3] = tested on: NCI-H460 lung
[4] = tested on: HOP-92 NSCLC
[5] = tested on: NCI-H522 lung
[6] = tested on: A549/ATCC NSCLC
[7] = tested on: 786-0 renal
[8] = tested on: COLO 205 colon
[9] = tested on: DU-145 prostate
[10] = tested on: K-562 leukemia
[11] = tested on: MALME-3M melanoma
[12] = tested on: MDA-MB-231 breast
[13] = tested on: RXF 393 renal
[14] = tested on: SF-268 CNS
[15] = tested on: SF-295 CNS
[16] = tested on: SF-539 CNS
[17] = tested on: UACC-257 melanoma
[18] = tested on: M14 melanoma
[19] = tested on: HOP-62 NSCLC

Measured: growth

COc1ccc(-c2nn(-c3cccc(Cl)c3)cc2-c2cc(-c3cccs3)[nH]c(=S)n2)cc1
active: [15] 8.31%
inactive: [1] 15.7% | [2] 58.9% | [3] 43.8% | [4] 94% | [5] 46.5% | [6] 39.7% | [7] 38.4% | [8] 52.4% | [9] 74.6% | [10] 28.3% | [11] 31.1% | [12] 83.3% | [13] 56.7% | [14] 61.6% | [16] 69.3% | [17] 88.6% | [18] 33.6%

N#Cc1c(-c2ccc(Cl)cc2)n(O)c2ccccc12
inactive: [2] 75.7% | [5] 10.7% | [6] 26.9% | [8] 115% | [9] 25.4% | [10] 11.6% | [12] 30.5% | [14] 32.5% | [15] 42.1% | [17] 47.4% | [18] 13.5%
active: [1] -13.5% | [3] 9.12% | [4] -8.45% | [7] 8.19% | [11] 6.37% | [13] 9.91% | [16] -10.1%

O=C1NC(=O)c2c(CCCSc3nc4ccccc4c(=O)n3CCc3ccccc3)cccc21
inactive: [1] 76.7% | [2] 82.9% | [3] 83.8% | [4] 94.5% | [5] 89.3% | [6] 89.4% | [7] 78.6% | [8] 118% | [9] 111% | [10] 89.7% | [12] 65.8% | [13] 92.8% | [14] 91.2% | [15] 44.9% | [16] 65.7% | [17] 105% | [18] 98.1%

CN(C)c1ncnc2c1nnn2C1OC(CO)C(O)C1O (centres undefined)
active: [1] 4.79% | [5] -25.2% | [8] -80.9% | [11] -10.4% | [13] -2.59% | [15] 6.4% | [16] -2.72% | [18] -13.2%
inactive: [2] 39.9% | [19] 32.7% | [4] 19.6% | [6] 36.3% | [7] 17.2% | [9] 15.9% | [12] 36.5% | [14] 24.9% | [17] 11.8%

COC(=O)c1c[nH]c2cc(OC(C)C)c(OC(C)C)cc2c1=O
inactive: [1] 97.6% | [2] 92.9% | [19] 37.9% | [5] 94.3% | [6] 61.8% | [7] 110% | [8] 108% | [9] 110% | [10] 98.9% | [11] 125% | [12] 109% | [13] 94.7% | [14] 104% | [15] 105% | [16] 91% | [17] 87.6% | [18] 108%

COc1ccc(-c2nn(-c3cccc(Cl)c3)cc2-c2c(C#N)c(N)n(N)c(=O)c2C#N)cc1
inactive: [1] 66.9% | [2] 66.5% | [3] 72.2% | [4] 53.8% | [6] 66.2% | [7] 84.2% | [8] 85.3% | [9] 90.5% | [12] 75.3% | [13] 65.3% | [14] 60.2% | [16] 72.8% | [17] 90.3% | [18] 73.5%
active: [5] -46%

O=c1c(Br)ccc(Br)cc1Br
inactive: [2] 97.5% | [19] 15.2% | [3] 36.1% | [14] 14.3% | [15] 46.7% | [16] 15%
active: [1] -51.8% | [7] -29.3% | [8] -70.6% | [9] -72.3% | [10] -11.6% | [12] -3.63% | [13] -89.5% | [18] -70.2%

COc1ccc(C(=O)c2ccccc2CN2C(=O)c3ccccc3C2=O)cc1
inactive: [1] 91.7% | [2] 102% | [3] 105% | [4] 86.7% | [5] 95.3% | [6] 98.9% | [7] 101% | [8] 118% | [9] 110% | [10] 96.5% | [11] 98.6% | [12] 109% | [13] 107% | [14] 102% | [15] 100% | [16] 108% | [17] 104% | [18] 104%

CC1=CC2C(C(O)CC3(C)C2CC(C)C32OCOC23COCO3)C2(C)C/C(=C/O)C(=O)C=C12 (centres undefined)
inactive: [2] 78.4% | [4] 94.1% | [6] 41.8% | [7] 58.8% | [9] 44.1% | [11] 15.5% | [12] 18% | [13] 26.1% | [14] 24.8% | [15] 79.5% | [16] 41.5% | [17] 78.2% | [18] 18.7%
active: [1] -0.378% | [3] 7.96% | [5] -26.7% | [8] -14.4% | [10] 2.43%

CCOC(=O)N/N=C/c1ccc(OC)c(OC)c1
inactive: [1] 113% | [2] 97.9% | [19] 112% | [3] 102% | [6] 102% | [7] 104% | [8] 117% | [9] 118% | [10] 99.9% | [11] 132% | [12] 106% | [13] 101% | [14] 127% | [15] 101% | [16] 112% | [17] 106% | [18] 113%

NC1=CC(=O)C(=O)c2cccnc21
inactive: [1] 18.7% | [2] 82.4% | [19] 80.2% | [4] 149% | [5] 59.8% | [6] 43.9% | [7] 99.7% | [8] 98.7% | [9] 28.3% | [10] 88.4% | [12] 83.9% | [13] 83.5% | [14] 90.4% | [15] 77.3% | [16] 101% | [17] 64.4% | [18] 32.1%
active: [11] -0.873%

O=c1cn[nH]c2ccc(Br)cc12
inactive: [1] 97.6% | [2] 100% | [3] 108% | [4] 123% | [5] 91.3% | [6] 102% | [7] 99.6% | [8] 109% | [9] 105% | [10] 95.7% | [11] 114% | [12] 116% | [13] 95.3% | [14] 99.9% | [15] 107% | [16] 95.6% | [17] 104% | [18] 101%

CCc1ccc(C2=NN(c3ccc(S(C)(=O)=O)cc3)C(=O)CC2)cc1
active: [1] -4.83% | [5] -1.27% | [15] 9.24% | [18] 5.99%
inactive: [2] 69.1% | [3] 10.5% | [4] 68.6% | [6] 35.6% | [7] 36.4% | [8] 22.5% | [9] 21.3% | [10] 10.4% | [11] 38.8% | [12] 55.5% | [13] 27.4% | [14] 42.8% | [16] 15.1% | [17] 59.1%

COc1ccc(-c2nn(-c3cccc(Cl)c3)cc2-c2cc(-c3ccccc3)[nH]c(=O)c2C#N)cc1
active: [4] -28% | [7] 6.65% | [12] -8.6% | [13] -25.6% | [15] -36% | [16] -45.9%
inactive: [1] 26.6% | [2] 24% | [3] 31.6% | [5] 44% | [6] 39.7% | [8] 60.7% | [9] 47.1% | [10] 44.9% | [11] 24.7% | [14] 34.8% | [17] 75.5% | [18] 32.5%

O=C(Nc1cc([N+](=O)[O-])c2[nH]c(=O)c3ccccc3c2c1)C(F)(F)F
inactive: [1] 81.8% | [2] 93.4% | [3] 38.4% | [4] 112% | [5] 77.2% | [6] 62% | [7] 88.8% | [8] 88.5% | [9] 97.1% | [10] 84.6% | [11] 83.7% | [12] 88.6% | [13] 76.7% | [14] 86.7% | [15] 80.8% | [16] 93.6% | [17] 93.4% | [18] 107%

COc1ccccc1-n1c(-c2sc(NC(C)=O)nc2C)n[nH]c1=S
inactive: [1] 101% | [2] 106% | [3] 110% | [4] 105% | [5] 102% | [6] 104% | [7] 106% | [8] 116% | [9] 119% | [10] 101% | [11] 104% | [12] 106% | [13] 107% | [14] 94.9% | [15] 83.2% | [16] 103% | [17] 114% | [18] 98.8%

O=C(c1ccccc1)N(C(=O)c1ccccc1)N1CCCC1
inactive: [1] 96.4% | [2] 92.7% | [19] 104% | [3] 106% | [7] 110% | [8] 110% | [9] 113% | [10] 101% | [12] 117% | [13] 110% | [14] 98.7% | [15] 104% | [16] 99.9% | [18] 102%

COc1ccc(/C(=N\N)C(=O)c2ccccc2)cc1 (tested in a mixture with another compound)
inactive: [1] 96.8% | [2] 95.6% | [19] 100% | [4] 82.7% | [5] 72.7% | [6] 90.4% | [7] 105% | [8] 110% | [9] 108% | [10] 101% | [11] 106% | [12] 102% | [13] 96.9% | [14] 96.2% | [15] 89% | [16] 114% | [17] 90.8% | [18] 124%
